Autofluor counter – compound fluorescence in toxin protease inhibitor counterscreen; compound autofluorescence counterscreen, microsphere flow cytometry; active compounds read high; fluorescence intensity (no concentration beside the values); actives 3.1% (n = 360,000); AID 624483; in the data active = fluorescence intensity above about 16000; inconclusive = no clear call, values can overlap the other calls
BoNT F protease – BoNT/F light chain protease inhibitors, primary screen, biochemical, flow cytometry, MLPCN library | Botulinum neurotoxin type F light chain protease (Clostridium botulinum) | Multiplex microsphere protease cleavage assay | inhibition, % at 10 µM | actives 0.22% (n = 360,000) | AID 588497, 2011; in the data active = inhibition above about 35%, passing the limit was not always enough; inconclusive = no clear call, values can overlap the other calls; also: plate controls were buffer without enzyme for full effect and enzyme alone for no effect
MazEF act – activators of E. coli MazEF toxin-antitoxin RNase, primary screen, biochemical, fluorescence, uHTS; Endoribonuclease toxin MazF (Escherichia coli (strain K12)), P0AE70; FAM/BHQ RNA-DNA oligo cleavage fluorescence, 5 h; activation, % at 20 µM; actives 0.32% (n = 350,000); AID 504720, 2011; in the data active = activation above about 50%
Target sequence (P0AE70 whole entry, looked up): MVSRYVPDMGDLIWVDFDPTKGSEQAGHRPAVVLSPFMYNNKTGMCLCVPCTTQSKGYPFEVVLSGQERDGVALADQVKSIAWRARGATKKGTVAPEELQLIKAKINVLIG
BoNT-A LC inh2 – BoNT/A light chain protease inhibitors, primary screen, biochemical, flow cytometry, MLPCN library; Botulinum neurotoxin type A light chain protease (Clostridium botulinum A str. ATCC 3502); actives 0.17% (n = 360,000); inhibition, % at 10 µM; multiplex microsphere protease substrate cleavage; AID 588499, 2011; also: plate controls were buffer without enzyme for full effect and enzyme alone for no effect
Anthrax LF inh2 – Bacillus anthracis LF protease inhibitors, primary screen, biochemical, multiplex microsphere, MLPCN library. actives 0.12% (n = 360,000). multiplex microsphere protease cleavage assay. inhibition, % at 10 µM; also: plate controls were buffer without enzyme for full effect and enzyme alone for no effect
PfHsp40 yeast – rescue of yeast from PfHsp40 toxicity, primary screen, S. cerevisiae, ATP luminescence; S. cerevisiae expressing PfHsp40, growth rescue; growth rescue, % at 12.5 µM; actives 0.68% (n = 340,000); in the data active = growth rescue above about 28%, passing the limit was not always enough; inconclusive = no clear call, values can overlap the other calls;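 also: yeast W303a lacking pdr1 and pdr3 grown in galactose medium; growth measured after three days at 30 °C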
Starred values were filed as active, the others as inactive; u = inconclusive; x = no result shown. Hits are enriched below; roughly 4.3% of the tested compounds scored in any of these assays. Rule as the data show it, unless noted: active = inhibition above about 30%; inconclusive = no clear call, values can overlap the other calls; inactive = below that.

SMILES | Autofluor counter | BoNT F protease | MazEF act | BoNT-A LC inh2 | Anthrax LF inh2 | PfHsp40 yeast
CCOC(=O)c1c(O)c2ccccc2n(CC)c1=O | 4318 | -4 | -10 | 0 | 0 | 4
CC1(C(=O)NC2CCCC2)CCC(=O)N1Cc1cccs1 (stereo unspecified) | 22707* | -4 | 1 | u | -4 | 1
CCOc1ccccc1NC(=O)N1CCC(c2nc3ccccc3[nH]2)CC1 | 21924* | 5 | 7 | u | 2 | 0
CCCn1cc(CN2CCC(n3nccc3NC(=O)CCOc3ccccc3)CC2)c(C)n1 | 5237 | -3 | 0 | 0 | -4 | 0
CCCCCCN=CC1=C(O)CC(C)(C)CC1=O | 3660 | -17 | 0 | -1 | -6 | 1
Clc1ccc2[nH]c(-c3ccccc3)cc2c1 | 2226 | 16 | 13 | 0 | -2 | 65*
O=C(O)c1cc[c]([Hg][Cl])cc1 | 9321 | -4 | -12 | 60* | -22 | 575*
CN(Cc1ccncc1)C1CC(=O)N(c2ccc(Cl)cc2)C1=O (stereo unspecified) | 2724 | 4 | 2 | 0 | 0 | 1
CCOc1ccc(CN2CCC(=O)NC2=O)cc1 | 17829* | 4 | 6 | 6 | -9 | 1
C/C(N)=C(/C#N)C(=O)CSc1nnc(-c2ccccc2Br)o1 | 4690 | -21 | 5 | -1 | -5 | 1
CCC1Nc2ncnc(N3CCc4ccccc4C3)c2N(Cc2ccc(Cl)cc2)C1=O (stereo unspecified) | 3067 | -11 | -8 | 1 | -1 | 1
COc1ccc2nc(SCC(=O)/C(C#N)=C(\C)N)[nH]c2c1 | 2730 | -6 | -3 | 0 | -2 | -1
O=C(Nc1ccccc1)c1cnc2n(c1=O)CCS2 | 4382 | 4 | 5 | 0 | -2 | 0
NC(=O)c1ccccc1Nc1nc(NCCO)nc(N2CCCC2)n1 | 2957 | -8 | 0 | 0 | -6 | -1
Cc1ccc(-c2nc(N/N=C/c3ccccc3[N+](=O)[O-])c3ccccc3n2)cc1 | 16971* | 2 | 33 | -2 | 0 | 0
Clc1cccc(Cl)c1CO/N=C/c1c(-c2ccccc2)nc2n1CCS2 | 23470* | -7 | -9 | u | -4 | 1
CCC(Sc1ncccc1C(=O)OC(C)C)C(=O)NCc1ccco1 (stereo unspecified) | 7901 | 5 | 2 | 1 | 0 | 2
COC(=O)c1ccc(NC(=O)CSCc2ccc(C)cc2)cc1 | 22818* | 0 | -11 | 1 | -4 | 1
CC(=O)c1c(C(C)=O)c(C)n(NC(=O)c2ccccc2O)c1C | 20975* | 4 | 1 | u | 2 | -2
CCS(=O)(=O)c1nc(S(=O)(=O)c2ccc(Cl)cc2)c(N2CCC(O)CC2)s1 | 3881 | 11 | 2 | 7 | 10 | 1
COc1cc(OC)cc(N(C(=O)CNC(=O)c2ccco2)C(C(=O)NCC2CCCO2)c2ccccc2)c1 (stereo unspecified) | 5555 | 4 | 7 | 1 | 0 | -1
COc1ccccc1NC(=O)CNC(=O)c1ccccc1 | 2610 | -7 | -5 | 0 | -1 | 1
Cc1ccc2cc(C#N)c(N3CCCN(C(=O)C4CCCO4)CC3)nc2c1C (stereo unspecified) | 16171* | 10 | -1 | 13 | 13 | 0
CCOC(=O)N1CCC(n2c(=S)[nH]c3cc(OCC)c(OCC)cc3c2=O)CC1 | 18805* | 9 | 12 | u | -5 | 1
O=C(N/N=C/c1coc2ccccc2c1=O)c1cc(Br)ccc1O | 5358 | 6 | -3 | 0 | -2 | 89*
SMILES | Autofluor counter | BoNT F protease | MazEF act | BoNT-A LC inh2 | Anthrax LF inh2 | PfHsp40 yeast
Cc1ccccc1S(=O)(=O)N1C[C@H]2CON(C)[C@H]2C[C@H]1c1cccc(-c2ccc(C#N)cc2)c1 | 3460 | -4 | 3 | 0 | -1 | 2
CCC(CC)NC(=O)C1CCN(S(=O)(=O)c2cccs2)CC1 | 23956* | 0 | 2 | -1 | -4 | -1
COc1ccc(N(CC(=O)NCC2CCCO2)S(=O)(=O)c2c(C)noc2C)cc1 (stereo unspecified) | 23408* | -6 | 5 | u | -2 | 0
COc1ccccc1CN1CCC(n2nccc2NC(=O)CCCc2ccccc2)CC1 | 5677 | 4 | 1 | 2 | -1 | 0
O=C(NCc1cccnc1)c1ccc2c(c1)OCO2 | 22188* | -3 | 0 | u | -2 | 0
O=C(C1CCN(S(=O)(=O)c2cccs2)CC1)N1CCN(c2ccccc2)CC1 | 16746* | -2 | -5 | -1 | -3 | 0
Cc1cc(S(=O)(=O)NCC(C)C)ccc1OCC(=O)NCc1ccco1 | 4303 | 6 | -13 | -2 | 7 | 0
CCOC(=O)c1ccc(COC(=O)CNC(=O)CNC(=O)Cc2ccccc2)cc1 | 5526 | -2 | -4 | -1 | -1 | 0
CC1=CCC2C(=O)N(c3ccccc3OC(=O)c3ccccc3F)C(=O)C2C1 (stereo unspecified) | 2139 | -7 | 1 | 0 | 0 | -1
Cc1cccc(C)c1OCC(=O)Nc1cccc(S(=O)(=O)N2CCCCCC2)c1 | 3595 | -5 | 6 | 0 | -6 | x
CC12CC3CC(C)(C1)CC(C(=O)NC1=NCCS1)(C3)C2 | 6178 | -17 | -2 | -2 | -5 | 0
O=S(=O)(Nc1nc2ccccc2nc1N1CCN(c2ccccn2)CC1)c1ccc(Cl)cc1 | 11543 | -6 | -660 | 1 | -2 | 142*
C=CCc1cccc(/C=N/NC(=O)c2ccccc2Br)c1O | 2547 | -3 | -8 | -1 | -2 | u
COc1ccc(/C(O)=C/C(=O)C(=O)Nc2c(C)n(C)n(-c3ccccc3)c2=O)cc1 | 21666* | 2 | -10 | 2 | -10 | 1
Cc1nnc(N=c2ssnc2Cl)o1 | 2948 | -1 | 0 | 0 | -6 | 362*
Cc1nc(SCC(=O)c2ccc(F)cc2)c([N+](=O)[O-])[nH]1 | 2519 | -2 | 6 | 1 | -3 | 1
COc1ccc2nc(NN=C(C)c3ccccn3)cc(C)c2c1 | 2908 | -3 | 2 | 9 | 18 | 784*
Cc1nc2cc(NC(=O)Nc3ccccc3Cl)ccc2n1C | 4370 | -2 | 4 | 0 | -5 | -1
CC(C)(C)c1ccc(OCCC(=O)OCC(=O)N2c3ccccc3NC(=O)C2(C)C)cc1 | 5614 | -7 | -8 | -2 | 2 | 3
Cc1nc(N2CCOCC2)c(C#N)c2c1COC(C)(C)C2 | 20542* | -2 | -11 | -2 | -2 | -1
C[C@H]1CCC[C@@]2(O[C@@H](CCO)C[C@@H](O)[C@@H]2O)O1 | 3972 | -4 | 1 | 0 | 9 | 0
COc1cc(-c2cn[nH]c2N)cc(OC)c1OC | 21444* | -5 | 1 | u | 1 | -1
